Measurements as given in PubChem BioAssay (NCI).
Compounds without any hit were thinned out: in the full panel of roughly 79,000, 15% have a hit. Values without a mark were called inactive. Calls of active or inactive are those of the source. No stated cut-off is given here; in the data, active means growth inhibition above about 70%; inactive means the rest.

Columns and labels:
[1] = NCI Yeast Anticancer Drug Screen. Data for the rad50 strain (AID 155);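 further: 0% = growth of vehicle-only cultures of the same strain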; conditions: S. cerevisiae rad50 strain growth inhibition; at 50.0 µM; stronger effect = higher value
Summary of the method: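 Readout: growth inhibition relative to vehicle-treated cultures. Compound exposure was carried out in a genetically defined yeast strain deficient in DNA damage repair.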

[2] = NCI Yeast Anticancer Drug Screen. Data for the mec2-1 strain (AID 157); conditions: S. cerevisiae mec2-1 strain, at 50.0 µM, stronger effect = higher value
Summary of the method: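 Growth inhibition is read against vehicle-treated controls after compound exposure of the mec2-1 yeast strain, which is defective in DNA damage repair or cell cycle control.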

[3] = NCI Yeast Anticancer Drug Screen. Data for the sgs1 mgt1 strain (AID 161);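 further: 0% = growth of cultures given vehicle only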; conditions: S. cerevisiae sgs1 mgt1 strain, at 50.0 µM, stronger effect = higher value
Summary of the method: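 Compounds are added to genetically altered yeast, and growth is compared with cultures given vehicle alone to give percent inhibition.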

[4] = NCI Yeast Anticancer Drug Screen. Data for the cln2 rad14 strain (AID 165);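 further: 0% = growth equal to vehicle treated cultures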; conditions: S. cerevisiae cln2 rad14 strain, at 50.0 µM, stronger effect = higher value
Summary of the method: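 Growth inhibition, relative to vehicle-treated controls, is the read-out. The test organism is a yeast strain with defined genetic alterations, cln2 rad14.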

[5] = NCI Yeast Anticancer Drug Screen. Data for the bub3 strain (AID 167); conditions: S. cerevisiae bub3 mutant strain, at 50.0 µM, stronger effect = higher value
Summary of the method: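 Readout: yeast growth inhibition, expressed relative to vehicle-only wells. The test organism is a mutant strain from a panel with lesions in DNA repair or checkpoint genes.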

[6] = NCI Yeast Anticancer Drug Screen. Data for the mlh1 rad18 strain (AID 175); conditions: S. cerevisiae mlh1 rad18 strain growth inhibition; at 50.0 µM; stronger effect = higher value
Summary of the method: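 Cells of a genetically altered yeast strain, deficient in DNA damage repair, were treated with compound. Their growth was then compared with that of vehicle-treated cultures to give inhibition.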

COCCCNC(=O)C1=C(C)NC(C)=C(C(=O)NCCCOC)C1
growth inhibition [1]: -49% | growth inhibition [2]: -64.2% | growth inhibition [3]: -10.7% | growth inhibition [4]: 3.6% | growth inhibition [5]: -11.2% | growth inhibition [6]: -50.6%

CC12C(=O)OC3CCC1CC32 (stereo not given)
growth inhibition [1]: 10.8% | growth inhibition [2]: 7.1% | growth inhibition [3]: -5.85% | growth inhibition [4]: -26.6% | growth inhibition [5]: 6.65% | growth inhibition [6]: 2.95%

NC(=S)N/N=C\c1nccc2ccsc12
growth inhibition [1]: 10.4% | growth inhibition [2]: -5.7% | growth inhibition [3]: -9.35% | growth inhibition [4]: -29.9% | growth inhibition [5]: -0.05% | growth inhibition [6]: 2.7%

O=C(O)CC1(c2ccccc2)CCCCC1
growth inhibition [1]: -1.1% | growth inhibition [2]: 7.05% | growth inhibition [3]: 0.65% | growth inhibition [4]: -6.2% | growth inhibition [5]: 46.8% | growth inhibition [6]: 2.3%

COc1cc(C=O)cc(O)c1O
growth inhibition [1]: 11.8% | growth inhibition [2]: 3.05% | growth inhibition [3]: -10.6% | growth inhibition [4]: -19.2% | growth inhibition [5]: -1.9% | growth inhibition [6]: -0.6%

O=C(c1ccc(F)cc1)c1ccc2ccccc2c1C(=O)O
growth inhibition [1]: 4.4% | growth inhibition [2]: 7.65% | growth inhibition [3]: 13.1% | growth inhibition [4]: 14.3% | growth inhibition [5]: 38.2% | growth inhibition [6]: -11.3%

O=C(NCCN1CCOCC1)c1ccc(I)cc1
growth inhibition [1]: 31.8% | growth inhibition [2]: 28.9% | growth inhibition [3]: 45% | growth inhibition [4]: 38.4% | growth inhibition [5]: 32.1% | growth inhibition [6]: 43.3%

CC(=O)Nc1ccc(S(=O)(=O)Nc2ccc([N+](=O)[O-])cc2)cc1
growth inhibition [1]: -37.4% | growth inhibition [2]: -40% | growth inhibition [3]: -22.8% | growth inhibition [4]: -8.65% | growth inhibition [5]: -31.9% | growth inhibition [6]: -36%

Cc1cc(N=Nc2ccc(S(=O)(=O)O)c3ccccc23)ccc1O
growth inhibition [1]: -33.6% | growth inhibition [2]: 9.75% | growth inhibition [3]: -5.1% | growth inhibition [4]: -66.1% | growth inhibition [5]: 12.9% | growth inhibition [6]: -5.6%

O=Cc1ccnc2ccccc12
growth inhibition [1]: 0.9% | growth inhibition [2]: 1% | growth inhibition [3]: 6.25% | growth inhibition [4]: 4% | growth inhibition [5]: -3.55% | growth inhibition [6]: 6.85%

C=Cc1cc2c(cc1O)CC[C@@H]1[C@@H]2CC[C@]2(C)[C@@H](O)CC[C@@H]12
growth inhibition [1]: 17.4% | growth inhibition [2]: 17.4% | growth inhibition [3]: 36.8% | growth inhibition [4]: 29.7% | growth inhibition [5]: 22.9% | growth inhibition [6]: 36.1%

CC(=O)OCC1OC(n2c(=S)n(-c3ccc([N+](=O)[O-])cc3)c(=O)c3ccccc32)C(OC(C)=O)C(OC(C)=O)C1OC(C)=O (stereo not given)
growth inhibition [1]: -6.3% | growth inhibition [2]: 19.1% | growth inhibition [3]: -9.55% | growth inhibition [4]: 19% | growth inhibition [5]: 11.8% | growth inhibition [6]: 9.1%

COc1ccccc1NC(=O)CC(=O)N/N=C/c1ccc(N(CCC#N)S(=O)(=O)c2ccccc2)cc1
growth inhibition [1]: -48.4% | growth inhibition [2]: 0.8% | growth inhibition [3]: -20.6% | growth inhibition [4]: 10.4% | growth inhibition [5]: -15.8% | growth inhibition [6]: -14.5%

CC12CC(=O)C3C(CCC4CC(OS(=O)(=O)O)CCC43C)C1CC1OC(=O)C=C12 (stereo not given)
growth inhibition [1]: 18.2% | growth inhibition [2]: -8.75% | growth inhibition [3]: -5.85% | growth inhibition [4]: 15.9% | growth inhibition [5]: -0.9% | growth inhibition [6]: 25.6%

[N-]=[N+]=N[Si](c1ccccc1)(c1ccccc1)c1ccccc1
growth inhibition [1]: -17.1% | growth inhibition [2]: -11.4% | growth inhibition [3]: 2.35% | growth inhibition [4]: 7.6% | growth inhibition [5]: -7.7% | growth inhibition [6]: 7.25%

NC(=O)c1nnn(-c2ccccc2)n1
growth inhibition [1]: -9.75% | growth inhibition [2]: -8.9% | growth inhibition [3]: -10% | growth inhibition [4]: -12.3% | growth inhibition [5]: -5.75% | growth inhibition [6]: -12.7%

O=C(CNOCc1ccccc1)OCc1ccccc1
growth inhibition [1]: 25.5% | growth inhibition [2]: 16.1% | growth inhibition [3]: 2.65% | growth inhibition [4]: -6.8% | growth inhibition [5]: 3.45% | growth inhibition [6]: 19.4%

Oc1ccccc1/C=N/n1cnnc1
growth inhibition [1]: 8.55% | growth inhibition [2]: 12.2% | growth inhibition [3]: -3.5% | growth inhibition [4]: -4.85% | growth inhibition [5]: -10.3% | growth inhibition [6]: -19.2%

Clc1c2c(nc3ccccc13)CCCC2
growth inhibition [1]: 19.3% | growth inhibition [2]: 50.9% | growth inhibition [3]: 49.4% | growth inhibition [4]: -37% | growth inhibition [5]: 7.65% | growth inhibition [6]: 8.05%

NC(=O)c1c(N)nnc(-c2ccccc2)c1-c1ccccc1
growth inhibition [1]: -6.15% | growth inhibition [2]: -7.65% | growth inhibition [3]: -5.75% | growth inhibition [4]: -25.8% | growth inhibition [5]: -3.45% | growth inhibition [6]: -16.2%

CC1=NN(C(=O)c2ccc(Cl)cc2)C(=O)/C1=C/c1ccc(O)cc1
growth inhibition [1]: -6.65% | growth inhibition [2]: -16.6% | growth inhibition [3]: -38.6% | growth inhibition [4]: -7.55% | growth inhibition [5]: -3.55% | growth inhibition [6]: -19.9%

Cc1cc(C)c(CC(=O)NCC(=O)NN)c(C)c1
growth inhibition [1]: -7.25% | growth inhibition [2]: -24.9% | growth inhibition [3]: -17.1% | growth inhibition [4]: -13.3% | growth inhibition [5]: -12% | growth inhibition [6]: -28.8%

Nc1ccc(O)c(N)c1
growth inhibition [1]: 35.1% | growth inhibition [2]: 23.5% | growth inhibition [3]: 26.6% | growth inhibition [4]: 13.9% | growth inhibition [5]: -8% | growth inhibition [6]: 31.4%

Cc1ccc(N=NNc2ccccc2)cc1
growth inhibition [1]: -7.7% | growth inhibition [2]: -8.05% | growth inhibition [3]: -7.65% | growth inhibition [4]: -13.9% | growth inhibition [5]: -11.3% | growth inhibition [6]: -7.6%

CCOc1ccccc1/C=C1\NC(=O)NC1=O
growth inhibition [1]: -38.6% | growth inhibition [2]: -35% | growth inhibition [3]: -35% | growth inhibition [4]: -14.9% | growth inhibition [5]: 2.6% | growth inhibition [6]: -6.7%

CC(=O)Oc1c(C(=O)O)cccc1-c1ccccc1
growth inhibition [1]: -12.8% | growth inhibition [2]: -7.1% | growth inhibition [3]: 9.6% | growth inhibition [4]: -15.8% | growth inhibition [5]: 30% | growth inhibition [6]: 4.95%

COc1cccc(C(=O)O)c1O
growth inhibition [1]: -16.9% | growth inhibition [2]: -11.8% | growth inhibition [3]: -15.3% | growth inhibition [4]: -8.8% | growth inhibition [5]: -19.9% | growth inhibition [6]: -7.7%

C[N+]1(CC[N+]2(C)CCCC2c2cccnc2)CCCC1c1cccnc1 (stereo not given)
growth inhibition [1]: 6.15% | growth inhibition [2]: -0.2% | growth inhibition [3]: -16.9% | growth inhibition [4]: -34.5% | growth inhibition [5]: 28% | growth inhibition [6]: 19.9%

OCCCNc1nc2cc(Cl)ccc2o1
growth inhibition [1]: 9.2% | growth inhibition [2]: 22.6% | growth inhibition [3]: 16.1% | growth inhibition [4]: -31.1% | growth inhibition [5]: 7.9% | growth inhibition [6]: -14.9%

c1ccc(N=C(Nc2ccccc2)N2CCCC2)cc1
growth inhibition [1]: -33.2% | growth inhibition [2]: -13.6% | growth inhibition [3]: -28.1% | growth inhibition [4]: 5.7% | growth inhibition [5]: -19.8% | growth inhibition [6]: -19.4%

CC1(O)CC2C=CC1CC2 (stereo not given)
growth inhibition [1]: 9.65% | growth inhibition [2]: 7.15% | growth inhibition [3]: 4.6% | growth inhibition [4]: 4% | growth inhibition [5]: 9.55% | growth inhibition [6]: 13.8%

Cc1ccnc(=S)[nH]1
growth inhibition [1]: 16.9% | growth inhibition [2]: 5.45% | growth inhibition [3]: 33.1% | growth inhibition [4]: 13.3% | growth inhibition [5]: 23.6% | growth inhibition [6]: 18.3%

O=c1[nH]nnc2ccccc12
growth inhibition [1]: 2.85% | growth inhibition [2]: 4.8% | growth inhibition [3]: 1.85% | growth inhibition [4]: 4.55% | growth inhibition [5]: 17.9% | growth inhibition [6]: -0.55%

C(=Nc1cnc2ccccc2c1)c1ccc2ccccc2n1
growth inhibition [1]: -5.3% | growth inhibition [2]: -13.4% | growth inhibition [3]: -11.3% | growth inhibition [4]: -6.2% | growth inhibition [5]: -55.9% | growth inhibition [6]: -14.8%

O=c1c[n+](-c2ccccc2)[nH]o1
growth inhibition [1]: 41.2% | growth inhibition [2]: -12.1% | growth inhibition [3]: 22.1% | growth inhibition [4]: 5.5% | growth inhibition [5]: 7.7% | growth inhibition [6]: 27.5%

N#C/C(=C\c1ccccc1)c1cccc(Br)c1
growth inhibition [1]: 3.9% | growth inhibition [2]: -6.1% | growth inhibition [3]: 17.4% | growth inhibition [4]: -22.9% | growth inhibition [5]: 48.1% | growth inhibition [6]: -1%

Cc1cc(Cc2ccc3c(c2)OCO3)ccc1OCC(=O)O
growth inhibition [1]: 15.1% | growth inhibition [2]: 18.3% | growth inhibition [3]: 15.6% | growth inhibition [4]: 13.4% | growth inhibition [5]: 20.8% | growth inhibition [6]: 23.8%

CCOC(=O)C(=C/C=C/NCCc1c[nH]c2ccccc12)C(=O)OCC
growth inhibition [1]: -23.1% | growth inhibition [2]: -44.5% | growth inhibition [3]: -20.8% | growth inhibition [4]: -10.2% | growth inhibition [5]: -15.2% | growth inhibition [6]: -26.2%

Clc1ccc(-c2cc(-c3ccc(Cl)cc3)n(-c3ccccc3)n2)cc1
growth inhibition [1]: -17.5% | growth inhibition [2]: -33.9% | growth inhibition [3]: -24.2% | growth inhibition [4]: 4% | growth inhibition [5]: 6.55% | growth inhibition [6]: -9.2%

Nc1ccc(Nc2c3ccccc3nc3ccccc23)cc1
growth inhibition [1]: 96% (active) | growth inhibition [2]: 33% | growth inhibition [3]: 23.4% | growth inhibition [4]: 10.3% | growth inhibition [5]: 23.4% | growth inhibition [6]: 69.3%
